Reference: PubChem BioAssay (EPA / NIEHS)
Where a structure was tested more than once in an assay, its records may differ in their call. Activity calls are given as the source filed them. How the source made its calls: active means hit-call score of the fitted dose curve at least 0.9, where 1 is the maximum; inactive means score below 0.9.

These molecules were tested on Eotaxin 3, CCL26 (gene 10344) (assay: BSK_BF4T_Eotaxin3: BioMAP Diversity Plus: BF4T Assay for Eotaxin 3 Biomarker Activity (AID 2284258)). Settings: primary human bronchial epithelial cells with fibroblasts.
Experimental: BSK_BF4T is a cell-based, multiplexed-readout assay that uses bronchial epithelial cells and dermal fibroblasts, a human vascular primary cell, with measurements taken at 24 hours after chemical dosing in a microplate: 96-well plate.BSK_BF4T_Eotaxin3 is an assay component measured in the BSK_BF4T assay. It measures Eotaxin-3 antibody related to regulation of gene expression using ELISA technology.Data from the assay component BSK_BF4T_Eotaxin3 was analyzed at the endpoint, BSK_BF4T_Eotaxin3, in the positive analysis fitting direction relative to DMSO as the negative control and baseline of activity. Using a type of binding reporter, gain or loss-of-signal activity can be used to understand protein changes. To generalize the intended target to other relatable targets, this assay endpoint is annotated to the 'cytokine' intended target family, where the subfamily is 'chemotactic factor'.
The levels of cell surface (or secreted, indicated by the prefix "s") biomarker endpoints were measured by ELISA. Overt cytotoxicity to cells in confluent adherent cultures (all systems other than the BT system) was assessed by measuring total protein levels using sulforhodamine B (SRB) staining in parallel cultures at the time of biomarker measurements, indicated as SRB endpoints. For proliferation assays for adherent cell types, individual cell types are cultured at sub-confluence and relative cell numbers quantified by SRB staining at time points optimized for each system (48 h: 3C and CASM3C systems; 72 h: BT and HDF3CGF systems; 96 h: SAg system). SRB was performed by staining cells with 0.1% SRB after fixation with 10% TCA and reading wells at 560 nm.Viability and proliferation of PBMC (T cells) was quantified by Alamar Blue reduction for the SAg and BT systems. For PBMC viability (referred to as PBMC Cytotoxicity within the assay endpoint names), cells were plated (75,000/well in a 96-well plate) and then chemical samples added for 1 h before addition of activators, SEB and TSST-1 (20 ng/mL final concentration each). Cells were incubated for 90 h. Then, Alamar Blue (20 uL/well) (Invitrogen, Cat DAL1100) was added for 6 h, and the plates were read with a fluorescence microplate reader at 546/580 nm (excitation/emission). For PBMC proliferation, cells were plated and activated as above but incubated for only 16 h prior to addition of Alamar Blue. Plates were read after 6 h.

**Q.** For OCC(F)(F)OC(F)(F)C(F)(F)OC(F)(F)C(F)(F)OC(F)(F)F, which AC50 is on record?
**A.** 49.2 µM (active)

**Q.** And the outcome?
**A.** inactive

**Q.** For O=C(O)C(F)(F)OC(F)(F)C(F)(F)OC(F)(F)C(=O)O, which outcome is on record?
**A.** inactive

**Q.** How did the outcome turn out when NC(=O)C(F)(F)C(F)(F)F was run?
**A.** inactive

**Q.** O=S(=O)(F)C(F)(F)C(F)(F)C(F)(F)C(F)(F)C(F)(F)C(F)(F)C(F)(F)C(F)(F)F was tested. Which outcome did it give?
**A.** inactive

**Q.** COC(=O)C(F)(F)C(F)(F)OC(F)(C(F)(F)F)C(F)(F)OC(F)=C(F)F (stereo not given) was tested. Which outcome did it give?
**A.** inactive

**Q.** For O=C(O)C(F)(F)C(F)(F)C(=O)O, which outcome is on record?
**A.** inactive

**Q.** Which outcome does the source give for O=C(O)C(F)(F)OC(F)(F)C(F)(F)OC(F)(F)F here?
**A.** inactive

**Q.** With OCC(F)(F)OC(F)(F)C(F)(F)OC(F)(F)C(F)(F)OC(F)(F)CO as the molecule, how does the outcome read?
**A.** inactive

**Q.** How did the outcome turn out when OCC(F)(F)OC(F)(F)C(F)(F)OC(F)(F)CO was run?
**A.** inactive

**Q.** Which outcome does the source give for C=CC(=O)OCC(F)(F)C(F)F here?
**A.** inactive

**Q.** Which outcome does the source give for FC(F)(F)C(F)(C(F)(F)F)C(F)(F)C(F)(F)CC1CO1 (stereo not given) here?
**A.** inactive

**Q.** O=C(O)C(F)(OC(F)(F)C(F)(F)C(F)(F)F)C(F)(F)F (stereo not given) was tested. Which outcome did it give?
**A.** inactive

**Q.** How did the outcome turn out when O=C(O)C=CC(F)(C(F)(F)F)C(F)(F)F was run?
**A.** inactive

**Q.** Which outcome does the source give for CC(O)C(F)(F)C(F)(F)F (stereo not given) here?
**A.** inactive
